Source: PubChem BioAssay AID1224817 (Yan Lab, Georgia Cancer Center, Augusta University, 2016)
Hit rate of the full screen: of about 2,000 compounds, about 25 (1%) were called active.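 How the source made its calls: active means log2 luciferase ratio at or below -0.5849, meaning signal at two thirds of solvent-only control or lower; inactive means the rest.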 Many of the other results were omitted from the sample, so actives are more common in it than they were.

Assay: inhibitors of EIF4E gene expression, primary screen, cell-based, HT1080, luciferase reporter (AID 1224817);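 further: luciferase reports endogenous eIF4E expression since it is co-expressed from the native EIF4E locus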
Settings: HT1080 EIF4E-luc2 knock-in reporter, 16 h, at 2.5 µM, stronger effect = lower value

log2 luciferase activity ratio, active:
O=C(O)CC1(C(=O)O)CCCCC1 -0.621

log2 luciferase activity ratio, inactive:
Oc1ccc(Cc2nccc3cc(O)c(O)cc23)cc1O -0.044
O=C1c2cccc([N+](=O)[O-])c2C(=O)N1c1ncn[nH]1 -0.0931
C/C(=N\[N+](C)(C)C)c1ccc(C)c(C)c1 -0.284
CC(C)Cn1cnc2c(SCc3ccc(Cl)cc3Cl)nc(N)nc21 0.484
O=[N+]([O-])c1ccc(C2=Nn3c(nnc3-c3ccc(Cl)cc3)SC2)o1 0.0802
C=C1C(=O)OC2CC(C)C3(O)CCC(=O)C3(C)CC12 (stereo unspecified) -0.237
NCCSc1nc(-c2ccccc2)c(-c2ccccc2)o1 -0.0133
NCc1ccc(C(=O)O)cc1 0.304
COc1cccc2[nH]c(-c3ccccn3)nc12 1.75
C=C1C(=O)OC2C1C(OC(=O)/C(C)=C/COC(C)=O)CC1(CO1)C1C(O)C=C(C)C21 (stereo unspecified) -0.477
O=C(O)CC1OCC=C2C[N+]3([O-])CCC45c6ccccc6NC4C1C2CC53 (stereo unspecified) 0.195
CC1(C)C(CC(=O)O)CCCC1CC(=O)O (stereo unspecified) -0.193
CC(C)(N=NC(C)(C)C1=NCCN1)C1=NCCN1 -0.215
O=C(O)c1cc(=O)[nH]c(=S)[nH]1 0.238
NC1(C(=O)NC2(C(=O)O)CCCC2)CCCC1 0.0359
CC1=C2[C@H]3OC(=O)[C@@H](C)[C@@H]3CC[C@@]2(C)C=C/C1=N\O -0.026
CC12CCC3c4ccc(O)cc4CCC3C1C/C(=N\O)C2O (stereo unspecified) -0.14
CC(=O)[C@H]1CC[C@@H]2[C@]1(C)CC=C1[C@]23C=C[C@]2(C[C@@H](O)CC[C@]12C)C(C(=O)O)C3C(=O)O (stereo partly specified) -0.137
CC(C)(C)c1cc(Br)c(O)c(CN(Cc2cc(C(C)(C)C)cc(Br)c2O)C2CCCCC2)c1 0.147
O=C(O)CNC(=O)c1ccccc1O 0.226
O=S1(=O)OC(c2ccc(O)cc2)(c2ccc(O)cc2)c2ccccc21 0.424
Cc1cc(N)c2cc(OCCOc3ccc4nc(C)cc(N)c4c3)ccc2n1 -0.0306
CN(C)Cc1c[nH]c2nc[nH]c(=O)c12 0.205
O=C1c2cccc(O)c2C(=O)c2c(OC3OC(CO)C(O)C(O)C3O)cccc21 (stereo unspecified) -0.141
CN(C)CCCN=c1c2ccccc2n(C)c2[nH]c(=O)n(C)c(=O)c12 -0.0932
